Reference: the supplement of paper PMC6555819

Assays:
Assay in all cases: PBM binding z-score (relative to random genomic background probes); higher = stronger binding; sequences stand for … in GC…GCGATTGACAGCGTAGAATGAAGG
[1] = test system: FXR:RXRa (NR concentration 270 nM, RXRa partner concentration 90 nM)
Summary of the method: (§1)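 The probes on custom Agilent 4×180K protein-binding microarrays were double-stranded, with 34-nt variable regions bearing direct-repeat seeds, single-nucleotide variants, half-site ablations and random human genomic background sequences. Incubation lasted 1 h with ligand-free nuclear receptor dimers in PBS pH 7.4, 2% milk, 0.02% Triton X-100, 1 mM DTT, 0.2 mg/mL BSA and 0.4 mg/ml salmon testes DNA. Antibodies against each partner (one per run) detected bound dimers, and fluorescence scans were regression-normalized. Binding z-scores take the random background probes as reference.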

[2] = test system: LXRa:RXRa (NR concentration 270 nM, RXRa partner concentration 90 nM)
Summary of the method: as §1

[3] = test system: LXRa homodimer (NR concentration 270 nM)
Summary of the method: as §1

[4] = test system: LXRb:RXRa (NR concentration 270 nM, RXRa partner concentration 90 nM)
Summary of the method: as §1

[5] = test system: LXRb homodimer (NR concentration 270 nM)
Summary of the method: as §1

[6] = test system: PPARa:RXRa (NR concentration 270 nM, RXRa partner concentration 90 nM)
Summary of the method: as §1

[7] = test system: PPARg:RXRa (NR concentration 180 nM, RXRa partner concentration 90 nM)
Summary of the method: as §1

[8] = test system: PPARg:RXRa 270nM:90nM, anti-RXR (NR concentration 270 nM, RXRa partner concentration 90 nM)
Summary of the method: as §1

[9] = test system: PPARg:RXRa 30nM:10nM, anti-RXR (NR concentration 30 nM, RXRa partner concentration 10 nM)
Summary of the method: as §1

[10] = test system: PPARg:RXRa 90nM:30nM, anti-RXR (NR concentration 90 nM, RXRa partner concentration 30 nM)
Summary of the method: as §1

[11] = test system: PPARg:RXRa DBDmut IVT, anti-RXR (DBD mutation: RXRa K156A/R161A, NR concentration 270 nM, RXRa partner concentration 90 nM)
Summary of the method: as §1

[12] = test system: PPARg:RXRa IVT, anti-PPARg (NR concentration 270 nM, RXRa partner concentration 90 nM)
Summary of the method: as §1

[13] = test system: PPARg DBDmut:RXRa IVT, anti-PPARg (DBD mutation: PPARg1 K132A/R137A, NR concentration 270 nM, RXRa partner concentration 90 nM)
Summary of the method: as §1

[14] = test system: PPARg DBDmut IVT, anti-PPARg (DBD mutation: PPARg1 K132A/R137A, NR concentration 270 nM)
Summary of the method: as §1

[15] = test system: PPARg homodimer (NR concentration 180 nM)
Summary of the method: as §1

[16] = test system: PXR:RXRa (NR concentration 270 nM, RXRa partner concentration 90 nM)
Summary of the method: as §1

[17] = test system: PXR homodimer (NR concentration 270 nM)
Summary of the method: as §1

[18] = test system: RARa:RXR (NR concentration 270 nM, RXRa partner concentration 90 nM)
Summary of the method: as §1

[19] = test system: RARa homodimer (NR concentration 270 nM)
Summary of the method: as §1

[20] = test system: RARb:RXRa (NR concentration 270 nM, RXRa partner concentration 90 nM)
Summary of the method: as §1

Row | Sequence | PBM binding z-score [1] | PBM binding z-score [2] | PBM binding z-score [3] | PBM binding z-score [4] | PBM binding z-score [5] | PBM binding z-score [6] | PBM binding z-score [7] | PBM binding z-score [8] | PBM binding z-score [9] | PBM binding z-score [10] | PBM binding z-score [11] | PBM binding z-score [12] | PBM binding z-score [13] | PBM binding z-score [14] | PBM binding z-score [15] | PBM binding z-score [16] | PBM binding z-score [17] | PBM binding z-score [18] | PBM binding z-score [19] | PBM binding z-score [20]
1 | ATCTCTACGTAAGACTCAGTTCAGTGAAGAACGC | 0.165 | 0.16 | 0.552 | 0.484 | 0.986 | 0.0277 | 0.265 | 0.146 | 0.213 | 0.131 | -0.086 | 0.118 | 0.872 | 1.57 | 0.776 | 1.09 | 1.22 | 0.208 | 0.199 | 0.279
2 | TCTTATAGATCAAAGGTTAAGAAAGCCGAAGCCT | 2.06 | 2.39 | 0.368 | 2.31 | -0.12 | 4.55 | 7.79 | 7.92 | 7.61 | 9.15 | 2.07 | 3.14 | 0.659 | 0.755 | 2.4 | 2.41 | 0.154 | 3.82 | 0.262 | 2.06
3 | ATCGAAGGGTCGACGAGGTGAGTATACACCGTTT | 1.51 | 0.812 | -0.587 | 0.951 | -0.33 | 2.44 | 1.3 | 0.831 | 0.448 | 0.6 | -0.299 | 0.882 | -0.145 | 0.665 | 0.411 | 1.11 | -0.598 | 2.02 | -0.471 | 2.3
4 | TCTAGTTGGTCACGGAGGTCACCCACGACGGGTA | 3.16 | 3.23 | 2.36 | 2.91 | 0.635 | 3.67 | 3.23 | 4.07 | 3.3 | 3.64 | 2.32 | 4.17 | 1.19 | 1.25 | 3.92 | 4.61 | 1.6 | 4.66 | 1.42 | 3.89
5 | GGAACGAGGGGAAAGTTGATAGCATCTGTCGACG | -0.0769 | -0.0261 | -0.204 | 0.087 | 0.0705 | 2.88 | 4.27 | 6.01 | 3.53 | 6.53 | 1.59 | 1.99 | 0.258 | -1.07 | 0.339 | -0.114 | -0.142 | -0.0298 | 0.277 | 0.213
6 | AGAACGAGGGCACGCTGAGTTGATGGCAGAGTAG | 0.805 | 0.828 | -0.81 | 0.0668 | -1.05 | 2.22 | 2.22 | 1.63 | 0.228 | 1.27 | 4.26 | 3.81 | 0.605 | -0.669 | 0.179 | 1.13 | -0.226 | 0.999 | -0.371 | 2.38
7 | ATCTCTCGGTAACCAAGTTCAGTGAATGCCGAAC | 0.00199 | 0.567 | 1.33 | 0.672 | 0.975 | 0.668 | -0.0283 | 0.289 | -0.287 | 0.0566 | -0.264 | 0.594 | 0.5 | 0.409 | 0.702 | 1.85 | 1.8 | 0.427 | 0.774 | 0.997
8 | GCGACTGGGGCGAAGCAGGTTACCATAAGGTTGG | -0.35 | -0.539 | -0.81 | -0.315 | -1.13 | 0.234 | 0.378 | -0.549 | -0.972 | -0.732 | 0.93 | 0.737 | -1.9 | -1.09 | -0.411 | -0.249 | -0.709 | -0.0547 | -0.898 | 0.235
9 | CCGACTGGGTCATAAGGTTACCATAAGCCAGCCC | 2.99 | 3.47 | -0.00526 | 2.23 | -0.614 | 4.14 | 5.19 | 5.46 | 2.95 | 4.86 | 5.16 | 5.58 | 0.678 | 0.517 | 2.93 | 2.45 | 0.189 | 4.18 | 0.218 | 3.38
10 | AGAATGAGGTTATTAAGATCAGGGCATTGCGGTC | 1.9 | 1.95 | 0.705 | 1.39 | -0.0987 | 2.66 | 1.67 | 2.33 | 1 | 1.39 | 3.64 | 2.96 | 0.978 | -0.0431 | 1.27 | 1.83 | 1.83 | 1.79 | 0.408 | 1.75
11 | CAAACTAGGTCACAGAGGTCAAATTCCGTGCGTA | 7.61 | 6.88 | 8.33 | 6.71 | 3.6 | 6.59 | 10.5 | 8.65 | 7.13 | 8.61 | 8.77 | 8.98 | 8.04 | 3.55 | 6.47 | 7.14 | 12.3 | 7.83 | 3.22 | 5.4
12 | ACTAGCAGGCCAAGGGTCACTCTAGATTAGTCCG | 1.88 | 3.2 | 0.239 | 2.54 | -0.423 | 4.44 | 7.53 | 7.29 | 6.21 | 7.97 | 0.951 | 3.59 | -0.404 | -0.203 | 2.32 | 2.94 | -0.367 | 4.14 | -0.113 | 3.1
13 | ATCTCTAGGTGAAGATAGTTCAGTGAATGCAAAT | 0.203 | 1.02 | 0.126 | 0.441 | 0.00986 | 1.69 | 1.75 | 1.55 | 0.448 | 0.885 | 4.18 | 4.44 | 0.653 | 1.5 | 0.717 | 1.58 | 0.667 | 0.801 | 0.811 | 1.29
